What all share (assay): DAPPL (digital affinity profiling via proximity ligation, sequencing); 10 mM Tris-HCl pH 7.5, 50 mM NaCl, 1 mM DTT, 4% glycerol, room temperature, 30 min; GST-TFs on glutathione beads, 16-mer random dsDNA library, 0.1% formaldehyde crosslink after washing; high values mean tight binding
For one assay, the target named is T1, FLI1 (Homo sapiens, UniProt Q01543 1-452).
T1 sequence: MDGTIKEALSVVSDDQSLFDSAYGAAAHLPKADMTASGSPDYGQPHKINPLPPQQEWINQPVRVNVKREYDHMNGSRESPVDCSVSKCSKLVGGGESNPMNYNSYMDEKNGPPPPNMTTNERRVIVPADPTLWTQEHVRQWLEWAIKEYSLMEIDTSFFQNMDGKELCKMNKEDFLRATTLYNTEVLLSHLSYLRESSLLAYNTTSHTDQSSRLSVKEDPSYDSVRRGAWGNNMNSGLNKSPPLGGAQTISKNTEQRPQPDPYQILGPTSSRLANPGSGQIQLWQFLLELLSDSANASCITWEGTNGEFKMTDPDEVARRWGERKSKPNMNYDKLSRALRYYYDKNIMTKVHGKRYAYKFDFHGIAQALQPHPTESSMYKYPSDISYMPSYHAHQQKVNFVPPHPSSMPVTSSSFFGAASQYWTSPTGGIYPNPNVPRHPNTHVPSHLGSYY
The settings on record: protein: recombinant; tags: N-terminal GST; dsDNA, one strand shown. The method in brief:
(§1)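 Sequencing on an Illumina NextSeq500 followed washing, crosslinking with 0.1% formaldehyde, proximity ligation (BsaI/T4 ligase, 1 h, 37 °C) and PCR amplification of pools that had been incubated for 30 min at room temperature with 200 nmole of a random double-stranded 16-mer DNA library in Tris/NaCl/DTT/glycerol buffer. Each pool held DNA-barcoded human transcription factors, expressed in yeast as GST fusions and captured on glutathione beads, plus a tag-only sample. Binding signal is a hexamer's read frequency for a factor divided by its frequency in the tag-only sample.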

The target of another assay is T2, ELK1 (Homo sapiens, UniProt P19419 1-428).
T2 sequence: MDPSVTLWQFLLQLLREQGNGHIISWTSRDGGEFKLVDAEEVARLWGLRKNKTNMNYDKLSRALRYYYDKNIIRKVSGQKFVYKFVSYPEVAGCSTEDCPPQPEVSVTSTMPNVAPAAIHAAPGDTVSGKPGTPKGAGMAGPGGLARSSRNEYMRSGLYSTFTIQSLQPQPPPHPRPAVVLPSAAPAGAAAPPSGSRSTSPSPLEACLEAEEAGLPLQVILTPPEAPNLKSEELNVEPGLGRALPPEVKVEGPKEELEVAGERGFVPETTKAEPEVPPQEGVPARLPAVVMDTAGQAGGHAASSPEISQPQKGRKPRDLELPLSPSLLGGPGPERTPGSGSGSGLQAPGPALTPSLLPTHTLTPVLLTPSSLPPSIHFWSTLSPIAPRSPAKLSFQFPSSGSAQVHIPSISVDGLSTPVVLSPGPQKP
The following applies: protein: recombinant; tags: N-terminal GST; dsDNA, one strand shown. In short, it runs like this: as §1

Another assay addresses T3, GABPA (Homo sapiens, UniProt Q06546 1-454).
T3 sequence: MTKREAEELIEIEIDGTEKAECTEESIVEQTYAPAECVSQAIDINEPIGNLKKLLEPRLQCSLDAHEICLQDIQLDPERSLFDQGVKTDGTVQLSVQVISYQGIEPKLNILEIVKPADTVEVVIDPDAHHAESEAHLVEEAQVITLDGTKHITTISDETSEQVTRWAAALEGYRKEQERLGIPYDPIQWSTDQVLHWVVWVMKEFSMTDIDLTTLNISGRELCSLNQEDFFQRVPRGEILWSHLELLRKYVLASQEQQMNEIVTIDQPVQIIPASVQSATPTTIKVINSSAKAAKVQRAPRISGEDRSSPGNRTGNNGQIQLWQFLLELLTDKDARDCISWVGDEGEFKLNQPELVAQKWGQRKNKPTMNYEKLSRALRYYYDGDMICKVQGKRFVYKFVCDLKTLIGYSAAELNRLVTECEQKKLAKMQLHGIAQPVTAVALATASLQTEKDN
The following applies: protein: recombinant; tags: N-terminal GST; dsDNA, one strand shown. The method in brief: as §1

A further assay has as its target T4, ERG (Homo sapiens, UniProt P11308 1-479).
T4 sequence: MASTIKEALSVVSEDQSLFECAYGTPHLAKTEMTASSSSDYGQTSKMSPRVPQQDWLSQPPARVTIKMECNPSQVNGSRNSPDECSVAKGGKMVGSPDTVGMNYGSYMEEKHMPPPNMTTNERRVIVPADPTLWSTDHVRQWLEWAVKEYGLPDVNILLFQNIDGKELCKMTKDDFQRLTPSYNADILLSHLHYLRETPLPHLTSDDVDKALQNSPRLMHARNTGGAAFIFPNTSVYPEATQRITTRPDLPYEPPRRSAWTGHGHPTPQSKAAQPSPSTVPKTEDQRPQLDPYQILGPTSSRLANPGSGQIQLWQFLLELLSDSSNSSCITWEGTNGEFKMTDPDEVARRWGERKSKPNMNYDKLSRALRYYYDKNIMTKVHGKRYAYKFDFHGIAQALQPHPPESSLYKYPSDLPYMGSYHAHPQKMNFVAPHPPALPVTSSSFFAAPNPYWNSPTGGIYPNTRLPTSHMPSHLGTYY
The settings on record: protein: recombinant; tags: N-terminal GST; dsDNA, one strand shown. In short, it runs like this:
as §1

A further assay deals with ELF1 (Homo sapiens, UniProt P32519 1-619). The settings on record: protein: recombinant; tags: N-terminal GST; dsDNA, one strand shown. The method in brief:
as §1

The target in a further assay is T5, EHF (Homo sapiens, UniProt Q9NZC4 1-300).
T5 sequence: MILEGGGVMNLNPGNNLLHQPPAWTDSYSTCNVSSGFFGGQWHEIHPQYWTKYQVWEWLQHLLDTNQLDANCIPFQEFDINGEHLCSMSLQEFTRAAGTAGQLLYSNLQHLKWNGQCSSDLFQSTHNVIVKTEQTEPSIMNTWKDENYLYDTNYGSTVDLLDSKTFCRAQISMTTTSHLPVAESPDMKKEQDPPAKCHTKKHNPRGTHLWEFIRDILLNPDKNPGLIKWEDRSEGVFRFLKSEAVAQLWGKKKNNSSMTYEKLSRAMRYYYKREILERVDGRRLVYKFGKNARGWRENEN
The following applies: protein: recombinant; tags: N-terminal GST; dsDNA, one strand shown. In short, it runs like this:
as §1

A further assay deals with SPI1 (Homo sapiens, UniProt P17947 1-270). The settings on record: protein: recombinant; tags: N-terminal GST; dsDNA, one strand shown. The method in brief:
as §1

The target of the next assay is SPIB (Homo sapiens, UniProt Q01892 1-262). The settings on record: protein: recombinant; tags: N-terminal GST; dsDNA, one strand shown. In short, it runs like this:
as §1

The next assay has as its target T6, FEV (Homo sapiens, UniProt Q99581 1-238).
T6 sequence: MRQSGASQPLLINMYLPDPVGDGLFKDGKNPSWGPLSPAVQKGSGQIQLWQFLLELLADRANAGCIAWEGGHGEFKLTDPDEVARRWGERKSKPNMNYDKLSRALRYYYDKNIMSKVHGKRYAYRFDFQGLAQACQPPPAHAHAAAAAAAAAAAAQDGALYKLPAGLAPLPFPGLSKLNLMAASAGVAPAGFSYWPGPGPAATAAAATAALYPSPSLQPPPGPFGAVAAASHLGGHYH
The following applies: protein: recombinant; tags: N-terminal GST; dsDNA, one strand shown. In short, it runs like this:
as §1

A further assay deals with ETV5 (Homo sapiens, UniProt P41161 1-510). The settings on record: protein: recombinant; tags: N-terminal GST; dsDNA, one strand shown. In short, it runs like this:
as §1

The target of the next assay is HSF1 (Homo sapiens, UniProt Q00613 1-529). The following applies: protein: recombinant; tags: N-terminal GST; chain copies: 3; dsDNA, one strand shown. The method in brief:
as §1

In the next assay the target is T7, SPIC (Homo sapiens, UniProt Q8N5J4 1-248).
T7 sequence: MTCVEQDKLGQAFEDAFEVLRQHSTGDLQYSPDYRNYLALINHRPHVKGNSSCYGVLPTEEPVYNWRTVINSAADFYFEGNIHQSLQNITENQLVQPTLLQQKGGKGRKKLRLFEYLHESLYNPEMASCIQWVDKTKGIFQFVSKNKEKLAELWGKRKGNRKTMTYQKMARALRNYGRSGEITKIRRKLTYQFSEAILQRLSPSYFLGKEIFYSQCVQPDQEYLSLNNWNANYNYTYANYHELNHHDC
The settings on record: protein: recombinant; tags: N-terminal GST; dsDNA, one strand shown. In short, it runs like this:
as §1

Another assay has as its target ELF4 (Homo sapiens, UniProt Q99607 1-663). The settings on record: protein: recombinant; tags: N-terminal GST; dsDNA, one strand shown. In short, it runs like this:
as §1

For another assay, the target named is T8, ELK4 (Homo sapiens, UniProt P28324-2 1-405).
T8 sequence: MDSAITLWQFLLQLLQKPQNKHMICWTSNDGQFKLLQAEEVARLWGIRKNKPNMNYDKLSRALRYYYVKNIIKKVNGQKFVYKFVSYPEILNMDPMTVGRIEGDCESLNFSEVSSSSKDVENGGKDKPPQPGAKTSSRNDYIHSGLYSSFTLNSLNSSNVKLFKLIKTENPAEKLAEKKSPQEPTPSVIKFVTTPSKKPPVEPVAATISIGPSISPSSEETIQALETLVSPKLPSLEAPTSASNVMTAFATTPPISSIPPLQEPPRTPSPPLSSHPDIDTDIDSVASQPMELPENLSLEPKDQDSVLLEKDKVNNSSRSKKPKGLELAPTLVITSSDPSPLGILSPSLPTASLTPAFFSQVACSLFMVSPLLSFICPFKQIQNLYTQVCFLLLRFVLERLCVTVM
The settings on record: protein: recombinant; tags: N-terminal GST; dsDNA, one strand shown. In short, it runs like this:
as §1

The target in the next assay is T9, ETV2 (Homo sapiens, UniProt O00321 1-342).
T9 sequence: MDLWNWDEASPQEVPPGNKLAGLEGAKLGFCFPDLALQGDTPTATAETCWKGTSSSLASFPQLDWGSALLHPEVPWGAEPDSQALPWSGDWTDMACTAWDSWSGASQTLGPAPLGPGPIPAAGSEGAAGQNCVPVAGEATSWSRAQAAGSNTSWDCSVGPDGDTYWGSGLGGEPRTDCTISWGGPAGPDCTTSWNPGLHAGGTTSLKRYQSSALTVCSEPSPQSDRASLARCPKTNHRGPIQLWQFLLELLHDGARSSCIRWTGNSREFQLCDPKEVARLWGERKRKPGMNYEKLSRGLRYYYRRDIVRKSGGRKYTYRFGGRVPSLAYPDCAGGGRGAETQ
The settings on record: protein: recombinant; tags: N-terminal GST; dsDNA, one strand shown. The method in brief:
as §1

For another assay, the target named is T10, ELF3 (Homo sapiens, UniProt P78545 1-371).
T10 sequence: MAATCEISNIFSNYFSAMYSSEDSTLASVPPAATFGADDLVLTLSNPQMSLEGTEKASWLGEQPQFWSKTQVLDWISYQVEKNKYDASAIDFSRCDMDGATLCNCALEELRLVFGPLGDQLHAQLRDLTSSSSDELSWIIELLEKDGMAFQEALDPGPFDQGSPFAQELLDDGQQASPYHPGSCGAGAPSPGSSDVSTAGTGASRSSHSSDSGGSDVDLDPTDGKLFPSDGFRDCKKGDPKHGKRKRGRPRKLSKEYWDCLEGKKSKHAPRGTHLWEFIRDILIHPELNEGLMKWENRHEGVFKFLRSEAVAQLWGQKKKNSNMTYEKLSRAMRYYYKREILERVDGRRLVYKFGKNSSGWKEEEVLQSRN
The following applies: protein: recombinant; tags: N-terminal GST; dsDNA, one strand shown. In short, it runs like this: as §1

In another assay the target is CRX (Homo sapiens, UniProt O43186 1-299). The following applies: protein: recombinant; tags: N-terminal GST; dsDNA, one strand shown. In short, it runs like this:
as §1

A further assay deals with ETV1 (Homo sapiens, UniProt P50549 1-477). The following applies: protein: recombinant; tags: N-terminal GST; dsDNA, one strand shown. The method in brief:
as §1

Sequence of ELF4 (Q99607 whole entry): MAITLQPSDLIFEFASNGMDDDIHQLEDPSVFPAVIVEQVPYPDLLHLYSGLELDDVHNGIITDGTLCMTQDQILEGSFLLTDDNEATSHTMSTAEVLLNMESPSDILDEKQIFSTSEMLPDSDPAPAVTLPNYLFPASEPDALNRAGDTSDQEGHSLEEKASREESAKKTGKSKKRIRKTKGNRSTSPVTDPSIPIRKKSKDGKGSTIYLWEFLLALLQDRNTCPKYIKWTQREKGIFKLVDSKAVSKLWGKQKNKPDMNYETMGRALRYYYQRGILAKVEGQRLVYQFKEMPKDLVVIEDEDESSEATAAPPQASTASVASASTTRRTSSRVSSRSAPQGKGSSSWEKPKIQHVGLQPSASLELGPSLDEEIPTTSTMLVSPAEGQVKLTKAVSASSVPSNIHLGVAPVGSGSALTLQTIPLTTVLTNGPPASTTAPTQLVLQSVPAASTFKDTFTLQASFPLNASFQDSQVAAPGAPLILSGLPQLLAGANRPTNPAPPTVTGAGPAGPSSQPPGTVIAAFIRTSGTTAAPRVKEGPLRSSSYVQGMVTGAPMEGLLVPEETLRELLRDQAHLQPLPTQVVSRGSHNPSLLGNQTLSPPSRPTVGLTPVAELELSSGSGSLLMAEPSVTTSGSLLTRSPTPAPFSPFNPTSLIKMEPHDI
Sequence of ETV5 (P41161 whole entry): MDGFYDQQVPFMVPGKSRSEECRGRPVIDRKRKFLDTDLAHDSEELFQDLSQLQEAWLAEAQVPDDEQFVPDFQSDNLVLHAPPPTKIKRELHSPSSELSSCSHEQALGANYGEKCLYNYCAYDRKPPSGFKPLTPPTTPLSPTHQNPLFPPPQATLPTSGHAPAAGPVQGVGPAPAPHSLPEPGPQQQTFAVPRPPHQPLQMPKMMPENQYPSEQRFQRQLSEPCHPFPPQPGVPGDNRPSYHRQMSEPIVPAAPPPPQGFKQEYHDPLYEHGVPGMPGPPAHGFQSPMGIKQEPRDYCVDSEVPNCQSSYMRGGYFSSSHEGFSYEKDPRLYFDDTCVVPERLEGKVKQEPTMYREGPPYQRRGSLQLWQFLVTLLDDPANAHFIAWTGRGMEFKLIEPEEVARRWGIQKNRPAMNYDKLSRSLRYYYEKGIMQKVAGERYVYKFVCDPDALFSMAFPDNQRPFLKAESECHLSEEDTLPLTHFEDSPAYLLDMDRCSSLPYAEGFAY
Sequence of ETV1 (P50549 whole entry): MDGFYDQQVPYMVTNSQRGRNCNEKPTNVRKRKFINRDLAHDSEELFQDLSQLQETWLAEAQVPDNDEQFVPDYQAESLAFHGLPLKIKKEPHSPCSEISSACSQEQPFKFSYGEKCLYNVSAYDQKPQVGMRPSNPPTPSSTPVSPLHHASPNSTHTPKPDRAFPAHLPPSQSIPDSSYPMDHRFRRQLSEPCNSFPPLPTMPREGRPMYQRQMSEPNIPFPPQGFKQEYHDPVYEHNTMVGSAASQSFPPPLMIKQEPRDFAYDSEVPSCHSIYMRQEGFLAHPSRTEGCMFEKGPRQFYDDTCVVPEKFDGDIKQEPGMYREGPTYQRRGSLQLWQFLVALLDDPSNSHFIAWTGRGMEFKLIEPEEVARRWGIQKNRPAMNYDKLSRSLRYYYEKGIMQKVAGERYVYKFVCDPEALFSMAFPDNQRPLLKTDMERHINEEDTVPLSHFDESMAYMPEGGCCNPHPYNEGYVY
Sequence of CRX (O43186 whole entry): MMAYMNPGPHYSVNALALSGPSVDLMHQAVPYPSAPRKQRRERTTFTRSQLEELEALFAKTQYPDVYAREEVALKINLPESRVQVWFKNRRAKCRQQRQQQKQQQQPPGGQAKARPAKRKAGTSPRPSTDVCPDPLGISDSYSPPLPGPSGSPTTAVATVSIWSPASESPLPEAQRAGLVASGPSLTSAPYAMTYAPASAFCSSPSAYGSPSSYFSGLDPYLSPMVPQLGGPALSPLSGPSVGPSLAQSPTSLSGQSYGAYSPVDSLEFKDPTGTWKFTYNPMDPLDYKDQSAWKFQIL
Sequence of SPIB (Q01892 whole entry): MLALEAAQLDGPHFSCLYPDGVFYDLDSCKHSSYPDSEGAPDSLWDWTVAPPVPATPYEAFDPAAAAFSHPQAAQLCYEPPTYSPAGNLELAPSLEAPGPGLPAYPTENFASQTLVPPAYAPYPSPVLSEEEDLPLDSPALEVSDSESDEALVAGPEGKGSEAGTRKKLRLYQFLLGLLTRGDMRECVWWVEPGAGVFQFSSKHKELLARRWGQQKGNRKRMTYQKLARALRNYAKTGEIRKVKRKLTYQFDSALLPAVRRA
Sequence of HSF1 (Q00613 whole entry): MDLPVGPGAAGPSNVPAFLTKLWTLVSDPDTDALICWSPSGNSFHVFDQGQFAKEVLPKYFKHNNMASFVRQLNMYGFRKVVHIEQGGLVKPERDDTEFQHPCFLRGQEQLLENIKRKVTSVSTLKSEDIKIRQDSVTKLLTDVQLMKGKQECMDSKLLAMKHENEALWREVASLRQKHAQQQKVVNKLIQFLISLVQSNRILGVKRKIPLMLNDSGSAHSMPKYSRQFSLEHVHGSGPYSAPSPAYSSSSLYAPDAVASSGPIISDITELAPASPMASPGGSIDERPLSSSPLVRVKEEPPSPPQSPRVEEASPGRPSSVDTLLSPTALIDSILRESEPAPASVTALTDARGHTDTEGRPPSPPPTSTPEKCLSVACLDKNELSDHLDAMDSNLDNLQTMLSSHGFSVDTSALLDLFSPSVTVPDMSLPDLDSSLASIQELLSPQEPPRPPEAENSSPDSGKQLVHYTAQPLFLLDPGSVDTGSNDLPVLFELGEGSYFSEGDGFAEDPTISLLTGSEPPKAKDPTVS
Sequence of ELF1 (P32519 whole entry): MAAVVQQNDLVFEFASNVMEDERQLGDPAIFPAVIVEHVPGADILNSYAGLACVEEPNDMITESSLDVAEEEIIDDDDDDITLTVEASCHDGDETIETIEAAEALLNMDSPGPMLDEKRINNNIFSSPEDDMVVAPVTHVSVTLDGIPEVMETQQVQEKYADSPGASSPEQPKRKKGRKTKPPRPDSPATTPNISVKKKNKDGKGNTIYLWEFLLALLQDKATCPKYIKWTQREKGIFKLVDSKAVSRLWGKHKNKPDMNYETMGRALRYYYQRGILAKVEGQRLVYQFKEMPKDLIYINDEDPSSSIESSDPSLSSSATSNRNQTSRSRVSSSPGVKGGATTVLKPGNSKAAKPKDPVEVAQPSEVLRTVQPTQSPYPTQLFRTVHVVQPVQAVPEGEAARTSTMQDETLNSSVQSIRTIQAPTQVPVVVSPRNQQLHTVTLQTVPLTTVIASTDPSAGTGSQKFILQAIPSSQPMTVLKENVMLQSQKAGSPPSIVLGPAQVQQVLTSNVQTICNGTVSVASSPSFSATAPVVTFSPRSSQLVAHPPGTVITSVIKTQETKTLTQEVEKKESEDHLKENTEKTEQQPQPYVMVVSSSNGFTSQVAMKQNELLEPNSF

As for CTTGAA, the binding signal was 1.16 fold enrichment (6-mer frequency, TF over GST control) with FLI1; 1.24 fold enrichment (6-mer frequency, TF over GST control) in the assay with ELK1; 1.09 fold enrichment (6-mer frequency, TF over GST control) in the assay with GABPA; 1.12 fold enrichment (6-mer frequency, TF over GST control) with ERG; 1.2 fold enrichment (6-mer frequency, TF over GST control) in the assay with ELF1; 1.18 fold enrichment (6-mer frequency, TF over GST control) with EHF. Also, the binding signal was 1.13 fold enrichment (6-mer frequency, TF over GST control) in the assay with SPI1; 1.17 fold enrichment (6-mer frequency, TF over GST control) with SPIB; 1.05 fold enrichment (6-mer frequency, TF over GST control) with FEV; 1.09 fold enrichment (6-mer frequency, TF over GST control) with ETV5; 1.26 fold enrichment (6-mer frequency, TF over GST control) with HSF1; 1.09 fold enrichment (6-mer frequency, TF over GST control) in the assay with SPIC. Besides, the binding signal with ELF4 is 1.19 fold enrichment (6-mer frequency, TF over GST control); in the assay with ELK4, 1.22 fold enrichment (6-mer frequency, TF over GST control); with ETV2, 1.11 fold enrichment (6-mer frequency, TF over GST control); in the assay with ELF3, 1.08 fold enrichment (6-mer frequency, TF over GST control); with CRX, 1.16 fold enrichment (6-mer frequency, TF over GST control); with ETV1 it was 1.09 fold enrichment (6-mer frequency, TF over GST control).

Values taken from paper PMC7862700, “An all-to-all approach to the identification of sequence-specific readers for epigenetic DNA modifications on cytosine”.
